Several values for one entry are separate records, joined by “and”; a condition that tells them apart may be missing. Identical values can stand only once. Inconclusive results are not listed. The source holds several records for some structures; these can differ, active in one and inactive in another. Activity calls are given as the source filed them. The calls were made as follows, unless noted: active = hit-call score of the fitted dose curve at least 0.9, where 1 is the maximum; inactive = score below 0.9.
Legend:
[1] = IUF_NPC1a_proliferation_area_72hr: Leibniz Research Institute for Environmental Medicine (IUF) 72-hour Neural Progenitor Cell Proliferation Area Assay (NPC1a) (AID 2284208)
Method in brief: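 Measured in 3D suspension: each well held one primary hNPC sphere grown with EGF and FGF at pH 7.2-7.6. Compound stayed on for 72 h, then area was imaged; spheres lacking growth factors defined reduced proliferation.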

[2] = IUF_NPC1_viability_72hr: Viability Assessment at 72 hours in the Leibniz Research Institute for Environmental Medicine (IUF) Neural Progenitor Cell Proliferation Assay (NPC1) (AID 2284209)
Method in brief: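 Single spheres (0.25-0.35 mm) of human fetal cortex-derived neural progenitor cells were grown in proliferation medium with EGF and FGF at 37C and 5% CO2. They were exposed for 72 h without renewal, and viability was read by alamar blue resorufin fluorescence.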

[3] = CCTE_Mundy_HCI_Cortical_Synap_Neur_Matur_NeuriteSpotCountPerNeuriteLength: CCTE's Synaptogenesis and Neurite Maturation Assay in rat cortical cells for Neurite Spot Count per Neurite Length, Mundy Lab (AID 2284210)
Method in brief: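 Primary rat cortical neurons, compound exposure DIV 7–12, 288.33 h endpoint. Hoechst, anti-MAP2 and anti-synaptophysin labelling; neurite-associated puncta per neurite length scored by automated imaging relative to DMSO controls.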

[4] = CCTE_Mundy_HCI_Cortical_Synap_Neur_Matur_BPCount: CCTE's Synaptogenesis and Neurite Maturation Assay in rat cortical cells for Branch Point Count, Mundy Lab (AID 2284211)
Method in brief: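 Rat primary cortical cultures, AraC added DIV 5; chemicals dosed DIV 7 through DIV 12. Fixed cells stained for MAP2, synaptophysin and Hoechst; neurite branch points counted by automated high-content imaging, fitted relative to DMSO.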

[5] = CCTE_Mundy_HCI_Cortical_NOG_NeuriteCount: CCTE's Neurite Outgrowth Assay in rat cortical cells for Neurite Count, Mundy Lab (AID 2284212);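 also: cells fixed about two days after chemical exposure began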
Method in brief: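 Neurite number per cell from high-content imaging of betaIII-tubulin immunostaining, with Hoechst nuclear counterstain.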

[6] = CCTE_Mundy_HCI_Cortical_NOG_NeuriteLength: CCTE's Neurite Outgrowth Assay in rat cortical cells for Neurite Length, Mundy Lab (AID 2284213);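 as to AC50: neurites imaged about 48 to 50 h after chemical exposure began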
Method in brief: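 Neurite length was read by high-content imaging of βIII-tubulin-labelled neurites in rat primary cortical cultures. Activity was fitted relative to DMSO.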

[7] = CCTE_Mundy_HCI_Cortical_Synap_Neur_Matur_NeuriteLength: CCTE's Synaptogenesis and Neurite Maturation Assay in rat cortical cells for Neurite Length, Mundy Lab (AID 2284214)
Method in brief: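 Rat primary cortical cultures, AraC added DIV 5, dosed DIV 7 through DIV 12 […]. Fixed, MAP2/synaptophysin immunostained with Hoechst; neurite length by high-content imaging, fitted in positive direction versus DMSO.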

[8] = CCTE_Mundy_HCI_Cortical_Synap_Neur_Matur_SynapseCount: CCTE's Synaptogenesis and Neurite Maturation Assay in rat cortical cells for Synapse Count, Mundy Lab (AID 2284218)
Method in brief: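 Rat primary cortical cultures, AraC at DIV 5, chemical dosing DIV 7 to DIV 12 (288.33 h). Fixed cells stained for MAP2, synaptophysin and Hoechst; synapses per neuron counted by high-content imaging, loss of signal versus DMSO.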

[9] = CCTE_Mundy_HCI_Cortical_Synap_Neur_Matur_NeuriteCount: CCTE's Synaptogenesis and Neurite Maturation Assay in rat cortical cells for Neurite Count, Mundy Lab (AID 2284222);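 as to outcome: exposure from day 7 to day 12 in vitro with readout at day 12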
Method in brief: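 Primary rat cortical cells were plated, treated with AraC at DIV 5, then exposed to chemicals from DIV 7 through DIV 12. After fixation and immunostaining for MAP2 and synaptophysin, imaging quantified neurites, with DMSO as the negative control.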

[10] = CCTE_Mundy_HCI_Cortical_Synap_Neur_Matur_CellBodySpotCount: CCTE's Synaptogenesis and Neurite Maturation Assay in rat cortical cells for Cell Body Spot Count, Mundy Lab (AID 2284223)
Method in brief: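 Chemicals were applied to AraC-treated rat primary cortical cells at DIV 7 and measured at DIV 12. Fixed cells were labelled for MAP2, synaptophysin and nuclei, and high-content imaging gave cell body synaptophysin spot counts per neuron relative to DMSO.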

[11] = CCTE_Mundy_HCI_hNP1_Pro_ResponderAvgInten: CCTE's Proliferation Assay in human neuroprogenitor cells, Mundy Lab (AID 2284224; active = hit-call score of the fitted dose curve at least 0.9, where 1 is the maximum;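 also: human neural progenitor cells hNP1 derived from WA09 embryonic stem cells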)
Method in brief: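 Proliferation was scored as BrdU labelling intensity in human neural progenitors derived from WA09 embryonic cells, measured 26.25 hours after chemical dosing. Activity was fitted relative to DMSO.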

[12] = TAMU_PeakParms_SingleDonor1434_Chronotropy: Texas A&M University (TAMU) 1.5-hr Human Induced Pluripotent Stem Cell (iPSC)-derived Cardiomyocytes Calcium (Ca+2) Flux Assay for Cardiotoxicity: Chronotropy (changes in peak frequency) (AID 2284217); conditions: actives raise or lower the signal
Method in brief: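 iPSC-CMs, donor 1434; 4 conc (0.2–100 uM), 0.5% v/v DMSO, 90 min, 37C/5% CO2; Ca2+ flux fluorescence → peak.freq.avg; peak.freq.avg = 0 dropped; bidirectional fit vs DMSO; EC05 POD.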

[13] = BSK_BT_PBMCCytotoxicity: PBMC Cytotoxicity Assessment in the BioMAP Diversity Plus: BT Assay (AID 2284225); conditions: primary human B cells with PBMC;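 also: PBMC viability measured by Alamar Blue dye reduction fluorescence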
Method in brief: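 PBMC (75,000/well) pretreated with compound 1 h, then activated with SEB and TSST-1 (20 ng/mL each final), incubated 90 h; Alamar Blue added 6 h, fluorescence read at 546/580 nm. Fitted relative to DMSO.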

[14] = read-out: Secreted IgG (sIgG), gene 3500; experiment: BSK_BT_sIgG: BioMAP Diversity Plus: BT Assay for Secreted IgG (sIgG) Biomarker Activity (AID 2284226); conditions: primary human B cells with PBMC
Method in brief: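 Human B cell plus PBMC co-culture; secreted IgG measured by ELISA 24 h after chemical dosing. Response fitted in positive direction relative to DMSO baseline.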

[15] = BSK_BT_Bcell_Proliferation: Viability Assessment in the BioMAP Diversity Plus: BT Assay for B cell Proliferation (AID 2284227); conditions: primary human B cells with PBMC
Method in brief: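 Read-out is absorbance at 560 nm from sulforhodamine B staining of total protein, reflecting relative cell numbers in a human B cell and PBMC co-culture after 72 h of chemical exposure. Values were referenced to DMSO.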

[16] = read-out: Interleukin 6 (IL6), IL6 (gene 3569); experiment: BSK_BT_xIL6: BioMAP Diversity Plus: BT Assay for Interleukin 6 (IL6) Biomarker Activity (AID 2284228); conditions: primary human B cells with PBMC
Method in brief: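 IL-6 secretion measured (Luminex xMAP) in human primary B cell + PBMC co-culture at 24 h of chemical exposure; DMSO served as negative control and activity baseline, with curves fitted for increase.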

[17] = read-out: Interleukin 17A (IL17A), IL17A (gene 3605); experiment: BSK_BT_xIL17A: BioMAP Diversity Plus: BT Assay for Interleukin 17A (IL17A) Biomarker Activity (AID 2284229); conditions: primary human B cells with PBMC
Method in brief: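 Human primary B cells plus PBMC, treated 24 h with chemicals; supernatant IL-17A quantified on Luminex xMAP beads. Gain of signal over DMSO control scored as activity.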

[18] = read-out: Tumor necrosis factor (Homo sapiens) (UniProt P01375); experiment: BSK_BT_xTNFa: BioMAP Diversity Plus: BT Assay for Tumor necrosis factor alpha (TNF-alpha) Biomarker Activity (AID 2284230); conditions: primary human B cells with PBMC
Method in brief: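 Human primary co-culture of B cells and peripheral blood mononuclear cells; TNF-alpha in supernatant, 24 h post-dose, Luminex multiplex; DMSO = baseline.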

Sequence of Tumor necrosis factor (Homo sapiens) (P01375 whole entry, looked up): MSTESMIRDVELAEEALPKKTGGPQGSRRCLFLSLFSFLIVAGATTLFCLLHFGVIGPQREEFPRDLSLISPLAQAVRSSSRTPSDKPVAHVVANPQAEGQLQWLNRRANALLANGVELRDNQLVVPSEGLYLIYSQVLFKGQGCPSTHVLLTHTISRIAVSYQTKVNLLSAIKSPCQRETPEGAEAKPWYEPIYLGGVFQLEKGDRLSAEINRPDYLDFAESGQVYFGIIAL

CC(C)N(C(=O)COc1nnc(C(F)(F)F)s1)c1ccc(F)cc1
outcome [1]: inactive
outcome [2]: inactive
outcome [3]: inactive
outcome [4]: inactive
outcome [5]: inactive
outcome [6]: inactive
outcome [7]: inactive
outcome [8]: inactive
outcome [9]: inactive
outcome [10]: inactive
outcome [11]: inactive

COP(=S)(OC)Oc1ccc([N+](=O)[O-])cc1
outcome [1]: inactive
outcome [2]: inactive
outcome [3]: inactive
outcome [4]: inactive
AC50 [5]: 23.4 µM (active)
AC50 [6]: 23.7 µM (active)
AC50 [7]: 15 µM (active)
outcome [8]: inactive
outcome [9]: inactive
outcome [10]: inactive

O=C(O)COc1ccc(Cl)cc1Cl
outcome [1]: inactive
outcome [2]: inactive
outcome [3]: inactive
outcome [5]: inactive
outcome [6]: inactive
outcome [7]: inactive
outcome [8]: inactive
outcome [9]: inactive
outcome [11]: inactive

CC1(C)C(C=C(Cl)Cl)C1C(=O)OC(C#N)c1ccc(F)c(Oc2ccccc2)c1 (configuration not stated)
outcome [1]: inactive
outcome [2]: inactive
AC50 [3]: 82.7 µM (active)
outcome [3]: inactive
AC50 [4]: 49.9 µM (active) and 15 µM (active)
AC50 [5]: 77.2 µM (active)
outcome [5]: inactive
AC50 [6]: 79.7 µM (active)
outcome [6]: inactive
AC50 [7]: 33.1 µM (active) and 2.98 µM (active)
AC50 [8]: 77.9 µM (active)
outcome [8]: inactive
AC50 [9]: 73.6 µM (active)
outcome [9]: inactive
AC50 [10]: 87.1 µM (active)
outcome [10]: inactive
outcome [11]: inactive

CC1(c2ccc(Oc3ccccc3)cc2)OC(=O)N(Nc2ccccc2)C1=O (configuration not stated)
AC50 [1]: 39.6 µM (active)
outcome [2]: inactive
AC50 [3]: 37.6 µM (active)
AC50 [4]: 20.2 µM (active)
AC50 [5]: 55.8 µM (active)
AC50 [6]: 61.3 µM (active)
AC50 [7]: 44.1 µM (active)
AC50 [8]: 40 µM (active)
AC50 [9]: 59 µM (active)
AC50 [10]: 79.9 µM (active)
outcome [11]: inactive

ClC1C(Cl)C(Cl)C(Cl)C(Cl)C1Cl (configuration not stated)
AC50 [12]: 11.5 µM (active)
outcome [13]: inactive
AC50 [14]: 30.5 µM (active) and 21.1 µM (active)
AC50 [15]: 33.6 µM (active)
outcome [15]: inactive
outcome [16]: inactive
outcome [17]: inactive
AC50 [18]: 30.5 µM (active)
outcome [18]: inactive

CNC(=O)CSP(=S)(OC)OC
outcome [1]: inactive
outcome [2]: inactive
outcome [3]: inactive
AC50 [4]: 50 µM (active)
outcome [4]: inactive
outcome [5]: inactive
outcome [6]: inactive
AC50 [7]: 50 µM (active)
outcome [7]: inactive
AC50 [8]: 50 µM (active)
outcome [8]: inactive
AC50 [9]: 50 µM (active)
outcome [9]: inactive
outcome [10]: inactive
outcome [11]: inactive

From PubChem BioAssay (EPA / NIEHS)
